# Measurements from PubChem BioAssay AID504523 (Broad Institute, 2011).
# The campaign covered roughly 340,000 compounds. About 490 (0.14%) were called active. The entries come from a sample that favours actives as a whole. A number with no mark means an inactive call. Rule as the data show it: active = inhibition above about 12%; inconclusive = no clear call, values can overlap the other calls; inactive = below about 7.3%.
# Biological target: Kelch-like ECH-associated protein 1 (Homo sapiens) (UniProt Q14145)
# Experiment: disruptors of Keap1 binding to Nrf2 – biochemical, fluorescence polarization, single point, primary screen (AID 504523);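 also: human Keap1 Kelch domain with fluorescein labeled Nrf2 9mer peptide probe; 0% = neutral control wells and 100% = peptide positive control; higher means more block of Keap1 binding to Nrf2 peptide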
# Settings: Keap1 Kelch-Nrf2 peptide fluorescence polarization, 1536-well; at 9.4 µM; active compounds read high
# Sequence of Kelch-like ECH-associated protein 1 (Homo sapiens) (Q14145 whole entry, looked up, the tested form may be a part): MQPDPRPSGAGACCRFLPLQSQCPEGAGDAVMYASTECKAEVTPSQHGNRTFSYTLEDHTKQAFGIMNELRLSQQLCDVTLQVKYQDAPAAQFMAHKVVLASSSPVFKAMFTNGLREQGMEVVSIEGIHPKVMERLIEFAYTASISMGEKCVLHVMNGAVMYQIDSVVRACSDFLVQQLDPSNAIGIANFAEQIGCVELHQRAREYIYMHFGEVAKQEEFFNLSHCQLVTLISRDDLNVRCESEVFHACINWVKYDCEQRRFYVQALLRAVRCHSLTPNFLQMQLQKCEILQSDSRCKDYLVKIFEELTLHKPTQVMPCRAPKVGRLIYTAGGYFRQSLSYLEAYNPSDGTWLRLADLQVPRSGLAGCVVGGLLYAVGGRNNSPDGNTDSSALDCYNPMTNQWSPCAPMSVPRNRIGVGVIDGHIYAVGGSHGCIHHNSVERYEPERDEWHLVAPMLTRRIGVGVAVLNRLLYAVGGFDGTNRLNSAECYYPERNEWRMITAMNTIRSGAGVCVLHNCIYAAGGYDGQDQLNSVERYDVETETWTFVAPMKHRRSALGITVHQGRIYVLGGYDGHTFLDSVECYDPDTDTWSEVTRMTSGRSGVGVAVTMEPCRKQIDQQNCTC
row,SMILES,inhibition
1,Cn1nc(-c2ccccc2)c(CSc2cccc(Cl)c2)c1Cl,1.6%
2,Nc1ccc2nc3c(=O)[nH]c(=S)[nH]c3nc2c1,39% (active)
3,Cc1cccc2cc3c(N)c(C(=O)N4CCCc5ccccc54)sc3nc12,-5.05%
4,O=C(NCCOCc1ccc(Cl)cc1)c1ncn[nH]1,18.3% (active)
5,CCS(=O)(=O)Nc1ccc(C(=O)NCCSc2ccccc2)cc1,-1.14%
6,Cc1nn(C)cc1N1C(=O)c2cccc3c(N)ccc(c23)C1=O,71% (active)
7,O=C(CNCc1ccco1)Nc1cc(S(=O)(=O)N2CCOCC2)ccc1N1CCCC1,-2.82%
8,CC(C)C[C@H](NC(=O)C1CCC(CNC(=O)[C@@H]2CCCN2C(=O)OC(C)(C)C)CC1)C(=O)O (stereo partly drawn),0.427%
9,COCCCNC(=O)C1CCC(CNS(=O)(=O)c2ccc(OC)cc2)CC1 (stereo not drawn),0.471%
10,CC(=O)c1cc(C#N)c(SCC(=O)Nc2nccs2)nc1C,-4.52%
11,CCC1CCC2(CC1)NC(=O)N(CC(=O)Nc1ccc(OC)cc1)C2=O (stereo not drawn),-5.89%
12,COc1ccc(CCNCC(O)Cn2ccc3ccccc32)cc1OC (stereo not drawn),-7.66%
13,CC(C)(C)N(Cc1ccccc1)C(=O)COC(=O)CCc1c[nH]c2ccccc12,-5.52%
14,CCC1CCc2c(sc(NC(C)=O)c2C#N)C1 (stereo not drawn),-1.96%
15,CCCc1nnc(NC(=O)CCC(=O)NC2CC2)s1,-3.82%
16,CC(C)(O)C#Cc1ncc(C(F)(F)F)cc1Cl,2.69%
17,N#CCc1c[nH]c2ccc([N+](=O)[O-])cc12,0.344%
18,O=C1CCCCC1Sc1ccc(Cl)cc1[N+](=O)[O-] (stereo not drawn),1.45%
19,O=C(NCc1cccs1)C1CCN(S(=O)(=O)c2ccc3c(c2)OCCO3)CC1,-2.29%
20,CCN1CCC(O)(/C=C/c2ccc(C)cc2)C(C(=O)/C=C/c2ccc(C)cc2)C1 (stereo not drawn),-56.9%
21,Oc1ccc2ccc3cccc[n+]3c2c1,128% (active)
22,COC(=O)C[n+]1cccc2ccccc21,36.4% (active)
23,Cc1ccccc1OCC(=O)NCC(=O)OCC(=O)c1ccc2ccccc2c1,-0.965%
24,O=C(/C=C/c1cc2c(cc1Br)OCO2)NCc1ccc(Cl)cc1,-0.718%

row,SMILES,inhibition
1,O=C(C1=C(O)C(=O)N(CCOCCO)C1c1ccccn1)c1cccs1 (stereo not drawn),5.97%
2,COC(=O)c1ccc(NC(=S)Nc2cccc(C)n2)cc1,1.2%
3,CC1=NNC(=O)C1CC(=O)N/N=C/c1ccncc1 (stereo not drawn),2.78%
4,O=C(NNc1c2ccccc2nc2ccccc12)c1cc2ccccc2cc1O,-0.162%
5,Cc1cc(C)n(-c2nnc(N3CCN(c4ccccc4)CC3)nn2)n1,-3.51%
6,COC(=O)/C=C\C(=O)Nc1cccc([N+](=O)[O-])c1,8.41%
7,Cc1noc(C)c1COC(=O)Cn1c(C)nc2ccccc21,1.41%
8,O=C(NCCS(=O)(=O)NCc1ccc(Cl)cc1)c1ccccc1,-4.29%
9,CCN1/C(=C\c2ccc3ccccc3[n+]2CC)Sc2cc(C)ccc21,15.5% (active)
10,CCOC(=O)c1c(C)n(C)c2ccc(OC)c(NC(=O)CN3CCC4(CC3)OCCO4)c12,-2.53%
11,CC1(C)Cc2ccccc2-c2nnc(-c3cccc(O)c3)n21,-0.455%
12,CCC(C)(C)c1ccc(Oc2ccc(NC(=O)COC(=O)C3=COCCO3)cc2)cc1,1.96%
13,Cc1cccc(N=Nc2c(O)[nH]c3ccc(F)cc23)c1,0.392%
14,Clc1ccc2c(c1)C1=C(C(c3ccncc3)O2)C(c2ccc(Br)cc2)n2ncnc2N1 (stereo not drawn),-2.67%
15,Cc1nc2ccccc2n1C(=O)N1CCOCC1,-5.92%
16,O=C(O)CC(c1ccccc1)n1cnnn1 (stereo not drawn),-4.84%
17,Cc1ccc(NC(=O)CSc2sc3c(O)cc(=O)[nH]c3c2C#N)cc1C,-7.74%
18,COc1ccccc1NC(=O)CSc1nnc(Cn2nnc(-c3ccccc3)n2)n1-c1ccccc1,0.652%
19,O=C1Nc2ccc([N+](=O)[O-])cc2C1=Nc1cccc(CO)c1,2.07%
20,Cc1nnc(SC(C)C(=O)Nc2ccc(S(=O)(=O)NC3CCCCC3)cc2)s1 (stereo not drawn),-0.0585%
21,Cc1cc(=O)oc(C)c1C(=O)NC1CC(C)(C)NC(C)(C)C1,-0.963%
22,COC(=O)c1ccc(-c2noc(CN(Cc3ccccn3)CC3CCCO3)n2)cc1 (stereo not drawn),-1.93%
23,Cc1ccc(Nc2nc(CSc3nnc(-c4ccncc4)n3-c3ccccc3C)cs2)cc1,-6.12%
24,O=S1(=O)CC/C(=N\Nc2ccc(F)cc2)c2ccsc21,3.88%

row,SMILES,inhibition
1,Cc1cccc(C2c3c(n(C)c(=O)n(C)c3=O)N=C3c4ccccc4C(=O)C32)c1 (stereo not drawn),-0.0535%
2,Cc1onc(-c2ccc(Cl)cc2)c1-c1ccnn1S(=O)(=O)c1ccc(Cl)cc1,-1.71%
3,CCCNc1c(N)c(=O)c1=O,-1.65%
4,CC(C)(C)Nc1nc(-c2ccccn2)nc2ccccc12,-3.56%
5,CCOC(=O)C1(Cc2ccccc2C)CCCN(S(C)(=O)=O)C1 (stereo not drawn),-4.08%
6,CC1Cc2cc(/C(O)=C3\C(=O)C(=O)N(Cc4cccnc4)C3c3ccccc3F)ccc2O1 (stereo not drawn),-1.04%
7,COc1ccccc1NC(=O)CCN1CCN(c2ccc(Cl)cc2)CC1,2.69%
8,O=C(Nc1ccccn1)C1CCN(S(=O)(=O)c2ccc3c(c2)OCCO3)CC1,24.3% (active)
9,Cc1nc(CN(C)C(=O)CC2C(=O)NCCN2Cc2ccc(F)cc2)cs1 (stereo not drawn),-0.6%
10,COc1cc(NC(=O)c2ccccc2NS(=O)(=O)c2ccc(Cl)s2)cc(OC)c1,-7.91%
11,NC(=O)c1ccccc1N=Cc1ccc2ccccc2c1,-5.11%
12,S=C(Nc1cccnc1)Nc1ccccn1,0.955%
13,Cc1cc(C(=O)NCCc2ccc(Cl)cc2)n(-c2ccccc2)n1,-8.41%
14,OC1CSc2nc3ccccc3n2C1 (stereo not drawn),1.42%
15,CCN(CC)CCN1C(=O)C2C(C(=O)Nc3ccc(Br)cc3)C3C=CC2(O3)C1C(=O)NC1CCCCC1 (stereo not drawn),-0.939%
16,O=C(Nc1cccc(S(=O)(=O)N2CCOCC2)c1)C12CC3CC(CC(C3)C1)C2,1.77%
17,O=C1c2cccc3c([N+](=O)[O-])ccc(c23)C(=O)N1CC1CCCO1 (stereo not drawn),-6.02%
18,OCCC1CN(Cc2cccc(O)c2)CCN1CCc1ccccc1 (stereo not drawn),-6.53%
19,O=C(CNC(=O)c1ccc(Br)o1)NCC1CCCO1 (stereo not drawn),3.4%
20,Cc1ccc(-n2ncc(C(=O)NC3CC3)c2C2CCN(C(=O)OC(C)(C)C)CC2)c(C)c1,-3.33%
21,Oc1ccc(-c2nc3ccccc3nc2-c2ccc(O)cc2O)c(O)c1,5.29%
22,CCCCN(C(=O)C(CCSC)N1C(=O)c2ccccc2C1=O)c1c(N)n(CCC)c(=O)[nH]c1=O (stereo not drawn),-8.81%
23,Cc1ccc(-n2c(CNc3ccc(F)cc3)nnc2SCC(=O)N2CCOCC2)cc1,-5.07%
24,Cc1nc2ccccn2c1C(=O)NN=C1CCN(C)CC1,-3.6%

row,SMILES,inhibition
1,O=C1CC(c2ccccc2)C(c2ccccc2)=NN1 (stereo not drawn),-8.87%
2,O=C(O)CC(CC(=O)N1CCOCC1)c1ccccc1 (stereo not drawn),-1.3%
3,CN1CCOC1c1ccc(C2OCCN2C)cc1 (stereo not drawn),1.77%
4,COc1ccc(/C=N/Nc2ncnc3sc4c(c23)CCCC4)cc1O,-9.16%
5,COc1ccccc1C(=O)NCCn1cc(SCC(=O)NCc2ccco2)c2ccccc21,-4.2%
6,CCCc1cc(-c2n[nH]c(=S)n2Cc2ccccc2)cs1,-5.54%
7,CCOC(=O)N1CCN(C(=O)COC(=O)c2cccc(S(C)(=O)=O)c2)CC1,1.11%
8,O=S(=O)(c1cccs1)N1CCN(CCOc2ccccc2)CC1,-5.25%
9,CCN(CC)CC(=O)Nc1nn(-c2ccccc2)nc1C(N)=O,-0.843%
10,Cc1nonc1C1CCCN1Cc1nc(-c2ccc(F)cc2F)oc1C (stereo not drawn),-5.07%
11,CN(C)C(=S)N=c1ssc(=S)n1Cc1ccco1,-0.0433%
12,CCOCCc1c(O)nc(SCC(=O)NCc2ccco2)[nH]c1=O,-1.62%
13,O=C(OCC(=O)N(CCc1ccccc1)Cc1ccccc1)c1ccccc1[N+](=O)[O-],1%
14,Cc1cccc(NS(=O)(=O)c2ccc(C)c(C(=O)NCC(c3ccccc3)N(C)C)c2)c1 (stereo not drawn),46.2% (active)
15,O=C(Nc1ccccn1)C1CCN(S(=O)(=O)c2ccccc2)CC1,-4.55%
16,COCCN(C(=O)C(C)N1C(=O)c2ccccc2C1=O)c1c(N)n(CC(C)C)c(=O)[nH]c1=O (stereo not drawn),-8.05%
17,Cc1ccccc1CNC(=O)CCC(=O)N1Cc2ccccc2Oc2ncccc21,0.575%
18,Cc1ccc(OC(=O)c2cncc(Br)c2)c(C)c1,5.58%
19,COc1ccc(C2/C=C\CN(S(=O)(=O)c3cccs3)CC(=O)N2Cc2ccc(F)cc2)cc1 (stereo not drawn),-0.104%
20,O=C(C1=C[C@H](c2coc3ccccc3c2=O)C[C@H](OCc2ccc(CO)cc2)O1)N1CCN(Cc2ccccc2)CC1,-4.23%
21,CCOc1ccc(S(=O)(=O)N2CCC(C(=O)OCc3ccc(OC)cc3)CC2)cc1,-2.62%
